The results in this text go back to ChEMBL document CHEMBL1201862, “PubChem BioAssay data set” (2004).

About 1,200 (6.7%) of roughly 18,000 compounds were called active. Inconclusive results (about 16%) are left out. The calls are words filed in the database; no cut-off is given here. The sample as a whole holds a higher share of actives than the screen did.

The assay in a line: qHTS for Inhibitors of binding or entry into cells for Marburg Virus. A general note: Quantitative high-throughput screening tests each substance at several concentrations.
Turning to `COC(=O)[C@H]1[C@H]2C[C@@H]3c4[nH]c5cc(OC)ccc5c4CCN3C[C@H]2C[C@@H](OC(=O)c2cc(OC)c(OC)c(OC)c2)[C@@H]1OC`, the Potency was 355 µM (active).

Regarding `COC[C@@H]([C@H](O)[C@H](O)C(=O)NCC[C@H](C)c1nc(/C=C/C[C@@H]2O[C@]3(C[C@@H](O)[C@@H]2C)O[C@H]([C@H](C[C@H](O)[C@H](C)[C@H](O)[C@H](C)/C=C(C)/C(C)=C/C=C/C(C)=C\C#N)OC)[C@H](OP(=O)(O)O)C3(C)C)co1)N(C)C`, the Potency is 0.0411 µM (active).

As to NITROPRUSSIDE, CHEMBL2097081, the Potency entry was “inactive; 562.3 nM”.
